# Test results: PubChem BioAssay
# “And” between values parts separate entries of the source, which are not always exact repeats. Equal values may be shown once. The source made the active and inactive calls.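 The calls were made as follows, unless noted: active = compounds whose cell count with miR-34 switched on is under 0.7 times the count with it off; inactive = the rest.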
# How the values were obtained:
# [1] = Wnt pathway potentiators raising nuclear beta-catenin – imaging, WNT3A-conditioned medium, mouse C2C12, NPC library, primary screen (AID 1117326; in the data active = nuclear beta-catenin stimulation mostly above about 4.2%, no sharp cut-off; inactive = mostly below about 10%); conditions: stronger effect = higher value
# [2] = stimulators of insulin release from INS-1E, primary screen, cell-based, 5 mM glucose, NPC library (AID 1117329;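 active = compound raises insulin release from rat beta cells at 5 mM glucose, no numeric limit stated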); conditions: rat INS-1E insulin secretion, at 10 µM, stronger effect = higher value
# [3] = growth inhibition of GSK3B-pretreated HCT116 cells – cell-based, CellTiter-Glo, 0.2 to 20 µM (AID 1117336;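 active = compounds lowering colon cancer cell viability after pretreatment blocking the GSK3B kinase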); conditions: HCT116 viability after GSK3B inhibitor, at 20 µM, stronger effect = higher value
# [4] = inhibition of endothelial tube formation, primary screen, imaging, VEGF stimulated, CD31 staining, tube area, NPC library (AID 1117340;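 active = compound that reduces growth-factor-driven endothelial tube area in a mixed cell culture, no cutoff stated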); conditions: VEGF-stimulated ADSC/ECFC co-culture, at 10 µM, stronger effect = higher value
# [5] = GLP1 release stimulators, primary, NCI-H716, NPC library (AID 1117341;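 active = compound raises GLP1 secretion from the human gut endocrine cells, with no numeric limit stated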); conditions: NCI-H716 cells, at 10 µM, stronger effect = higher value
# [6] = HCT116 colon cancer cell growth inhibition, primary screen, CellTiter-Glo luminescence, NPC library (AID 1117342;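 active = compounds that lower survival of HCT116 colon cancer cells in the luminescence readout, no numeric limit stated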); conditions: at 20 µM (top of the series)
# [7] = reduced SW480 viability measured with CellTiter-Glo, NPC library, primary (AID 1117343;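 active = compounds that lower viability of the colon cancer cells in the luminescence readout, with no numeric limit stated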); conditions: CellTiter-Glo luminescence; at 20 µM (top of the series)
# [8] = NPC library primary testing for decreased DLD-1 cell viability via CellTiter-Glo (AID 1117346;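 active = compounds that lower survival of DLD-1 colon cancer cells in the luminescence readout, no cutoff given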); conditions: DLD-1 viability, CellTiter-Glo luminescence; at 20 µM (top of the series)
# [9] = molecular target: 6-phosphogluconate dehydrogenase, decarboxylating (Homo sapiens) (UniProt P52209); assay: inhibition of human phosphogluconate dehydrogenase – biochemical, recombinant enzyme, NADPH absorbance, primary screen (AID 1159550;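 active = at least 20% inhibition of 6-phosphogluconate dehydrogenase activity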); conditions: recombinant 6PGD, NADPH absorbance 341 nm; at 10 µM; stronger effect = higher value
# [10] = EMT-state selective cytotoxicity in co-culture – imaging, PC-3E GFP, TEM4-18 mCherry, primary screen (AID 1345086;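 active = compounds killing one labelled cell type while sparing the other, by normalised counts and ratio limits, not self-fluorescent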;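 as to all read-outs here: cells exposed to compound for 72 h before imaging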;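 as to red/green cell ratio (normalised): normalised mesenchymal count divided by normalised epithelial count so high means epithelial killing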); conditions: PC-3E GFP / TEM4-18 mCherry co-culture, imaging cell counts, at 1 µM; for red/green cell ratio (normalised): actives lie on both sides
# [11] = tested on: Aerobactin synthetase IucA (Klebsiella pneumoniae hvKP1); assay: IucA enzyme inhibition, primary screen, biochemical, Spectrum library (AID 1346200; call rule not given here;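 also: 100% = wells without compound and 0% = wells lacking enzyme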); conditions: malachite green pyrophosphate, A620, at 8 µM, stronger effect = lower value
# [12] = viability loss with induced miR-34 in A549 – imaging, A549 dox-inducible miR-34, nuclei and caspase counts, primary screen (AID 1347080); conditions: A549 miR-34 inducible, Hoechst nuclei count, 48 h
# [13] = MELAS cybrid and Rieske KO viability enhancers – cell-based, MELAS cybrids, Rieske KO mouse fibroblasts, CellTiter-Glo, primary screen (AID 1508586;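 active = mean z-score across replicates of 1.96 or higher in either the MELAS or the Rieske mutant cell line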;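 also: z relative to plate mean and SD of compound and empty wells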); conditions: low glucose
# [14] = molecular target: NAD(+) hydrolase SARM1 (Homo sapiens) (UniProt Q6SZW1); assay: blocking NAD cleavage by SARM1 SAM-TIR – cell lysate, NAD-Glo luminescence (AID 1508614;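 active = compound whose remaining NAD level is above about 45 nM, limit read from the data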;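 also: higher remaining NAD means stronger inhibition of SARM1 NADase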); conditions: SAM-TIR HEK293T lysate NADase, at 1 µM, stronger effect = higher value
# [15] = molecular target: Mitogen-activated protein kinase 7 (Homo sapiens) (UniProt Q13164); assay: Gal4-ERK5 driven luciferase induction – cell-based, HTS, primary screen (AID 1508626;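 active = luciferase signal above three times the same-plate solvent-only control wells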;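 also: luciferase driven by Gal4-ERK5 fusion binding five Gal4 sites before minimal TATA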); conditions: HeLa Gal4-ERK5 transactivation, 18 h, at 5 µM, stronger effect = higher value
# [16] = galactose survival enhancers in mitochondrial complex I cybrids – cell-based, galactose medium, ATP luminescence, primary screen (AID 1645843;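 active = z-score of at least 1.8 in each of two replicates, scored against plate mean and spread of sample wells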;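 also: positive z means more ATP and so rescue of galactose-driven cybrid death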); conditions: complex I mutant cybrid cells, 72 h, stronger effect = higher value
# [17] = yeast 75Q aggregation reduction – 75Q-TubU reporter (AID 1593); conditions: Yeast 75Q polyglutamine aggregation reporter
# [18] = blockers of cytochrome c efflux from mitochondria – biochemical, purified mitochondria (AID 1603); conditions: stronger effect = lower value;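 also: mouse liver mitochondria challenged with calcium chloride; signal normalized to the plate average as 100%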
# [19] = polyglutamine aggregate formation blockers (AID 1604); conditions: polyglutamine-induced protein aggregation inhibition assay; stronger effect = higher value; tested at 2.5 µM
# [20] = P. berghei load reduction in hepatocytes – cell-based, HepG2, luciferase luminescence, HepG2 viability, primary screen (AID 624349; in the data active = parasite load remaining mostly below about 12%, no sharp cut-off; inactive = mostly above about 10%;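 also: 100% = mean of DMSO negative control wells on the same plate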); conditions: P. berghei liver stage in HepG2, luciferase luminescence, concentration not given here; parasite load remaining: stronger effect = lower value; viability: measured here: HepG2 viability without parasites
# [21] = measured here: epithelial PC-3E GFP cell survival
# [22] = measured here: mesenchymal TEM4-18 mCherry cell survival
# [23] = measured here: relative caspase fold change +Dox/-Dox
# [24] = measured here: total cells with miR-34 induction, stronger effect = lower value
# [25] = measured here: total cells without miR-34 induction
# [26] = MELAS cybrid survival, CellTiter-Glo 48 h, stronger effect = higher value
# [27] = Rieske KO mouse fibroblast survival, CellTiter-Glo 72 h
# 6-phosphogluconate dehydrogenase, decarboxylating (Homo sapiens), sequence (P52209 whole entry, looked up): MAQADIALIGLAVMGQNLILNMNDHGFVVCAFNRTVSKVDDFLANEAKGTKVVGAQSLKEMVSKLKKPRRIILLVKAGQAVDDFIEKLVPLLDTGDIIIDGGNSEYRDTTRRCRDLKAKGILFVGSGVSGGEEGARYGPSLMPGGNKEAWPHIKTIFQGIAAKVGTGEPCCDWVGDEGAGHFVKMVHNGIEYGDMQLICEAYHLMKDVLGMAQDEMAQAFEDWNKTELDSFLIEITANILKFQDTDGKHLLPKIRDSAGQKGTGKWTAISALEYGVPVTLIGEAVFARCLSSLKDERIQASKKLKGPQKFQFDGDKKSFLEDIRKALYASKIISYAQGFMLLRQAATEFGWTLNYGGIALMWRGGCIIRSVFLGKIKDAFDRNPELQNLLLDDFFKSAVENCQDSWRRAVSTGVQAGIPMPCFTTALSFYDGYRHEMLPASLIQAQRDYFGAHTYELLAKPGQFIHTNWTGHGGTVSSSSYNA
# NAD(+) hydrolase SARM1 (Homo sapiens), sequence (Q6SZW1 whole entry, looked up, the tested form may be a part): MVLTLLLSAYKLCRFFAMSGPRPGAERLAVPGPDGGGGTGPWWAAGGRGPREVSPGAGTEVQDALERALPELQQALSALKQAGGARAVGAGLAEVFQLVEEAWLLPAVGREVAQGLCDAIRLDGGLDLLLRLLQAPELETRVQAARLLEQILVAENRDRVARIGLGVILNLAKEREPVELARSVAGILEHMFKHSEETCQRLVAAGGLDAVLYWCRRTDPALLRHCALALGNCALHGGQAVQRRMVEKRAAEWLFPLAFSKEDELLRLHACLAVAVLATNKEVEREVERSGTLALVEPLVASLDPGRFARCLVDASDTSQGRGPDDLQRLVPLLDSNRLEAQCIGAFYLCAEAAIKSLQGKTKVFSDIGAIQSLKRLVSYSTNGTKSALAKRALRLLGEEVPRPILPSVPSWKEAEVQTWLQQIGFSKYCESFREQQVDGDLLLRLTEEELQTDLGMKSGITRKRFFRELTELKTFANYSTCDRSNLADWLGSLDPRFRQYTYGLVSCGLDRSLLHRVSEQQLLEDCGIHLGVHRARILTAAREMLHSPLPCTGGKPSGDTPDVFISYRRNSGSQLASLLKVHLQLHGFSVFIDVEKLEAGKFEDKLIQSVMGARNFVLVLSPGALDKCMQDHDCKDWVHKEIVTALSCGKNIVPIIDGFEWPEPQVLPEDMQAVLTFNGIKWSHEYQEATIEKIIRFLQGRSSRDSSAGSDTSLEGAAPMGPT
# Mitogen-activated protein kinase 7 (Homo sapiens), sequence (Q13164 whole entry, looked up, the tested form may be a part): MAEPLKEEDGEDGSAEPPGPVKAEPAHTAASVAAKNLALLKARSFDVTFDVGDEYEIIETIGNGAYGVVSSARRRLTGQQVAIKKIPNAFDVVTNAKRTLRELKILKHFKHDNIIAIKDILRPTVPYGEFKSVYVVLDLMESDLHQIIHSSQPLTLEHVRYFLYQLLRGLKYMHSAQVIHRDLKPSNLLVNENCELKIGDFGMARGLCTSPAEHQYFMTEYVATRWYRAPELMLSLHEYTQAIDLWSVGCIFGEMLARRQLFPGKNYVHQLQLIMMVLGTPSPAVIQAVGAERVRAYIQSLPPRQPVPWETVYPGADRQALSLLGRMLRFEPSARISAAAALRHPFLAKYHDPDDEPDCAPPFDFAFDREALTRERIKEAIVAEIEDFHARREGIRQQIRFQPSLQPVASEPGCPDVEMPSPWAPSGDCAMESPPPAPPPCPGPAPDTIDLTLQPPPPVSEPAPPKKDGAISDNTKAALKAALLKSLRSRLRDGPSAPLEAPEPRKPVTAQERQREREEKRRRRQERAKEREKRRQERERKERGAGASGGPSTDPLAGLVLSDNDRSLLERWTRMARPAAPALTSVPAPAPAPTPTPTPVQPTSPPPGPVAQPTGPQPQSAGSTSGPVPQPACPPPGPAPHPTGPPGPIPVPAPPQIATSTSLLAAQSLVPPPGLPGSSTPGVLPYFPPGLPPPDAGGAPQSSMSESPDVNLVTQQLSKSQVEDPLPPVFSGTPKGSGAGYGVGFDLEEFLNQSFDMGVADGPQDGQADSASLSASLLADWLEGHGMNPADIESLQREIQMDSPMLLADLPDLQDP
structure (smiles),measurement,setting,value
COc1ccc(OC)c(C(O)C(C)N)c1 (centres undefined),nuclear beta-catenin stimulation,[1]; at 10 µM,-1.8% (inactive)
same,nuclear beta-catenin stimulation,"[1]; stimulation, at 2 µM",-1.1%
same,insulin secretion stimulation,[2],-0.1% (inactive)
same,viability decrease,[3],4% (inactive)
same,tube area decrease,[4],-6.6% (inactive)
same,GLP1 secretion stimulation,[5],-3.9% (inactive)
same,inhibition of viability,[6],-3% (inactive)
same,viability decrease (inhibition),[7],-2.5% (inactive)
same,viability decrease (inhibition),[8],-4.2% (inactive)
same,inhibition,[9],11.8% (inactive)
same,red/green cell ratio (normalised),[10],0.84 (inactive)
same,normalised cell number,[10]; [21],1.33
same,normalised cell number,[10]; [22],1.11
same,activity remaining,[11],103% (inactive)
same,fold change,[12]; stronger effect = lower value,1.09 (inactive) and 0.79 (inactive) and 0.922 (inactive)
same,fold change,[12]; [23],1.23 and 1.51 and 0.904
same,cell count,[12]; [24],11000 and 8690 and 11600
same,cell count,[12]; [25],10000 and 11000 and 12600
same,z-score,[13]; [26],0.379 (inactive)
same,z-score,[13]; [27],0.108
same,remaining NAD,[14],10 nM (inactive)
same,luciferase signal,[15],104 AU (inactive)
same,z-score,[16],0.13 (inactive)
CC(CCc1ccccc1)NC(C)C(O)c1ccc(O)cc1 (centres undefined),score,[17],1.53
same,cytochrome c release ratio,[18],0.84
same,inhibition of aggregation,[19],63.6%
same,parasite load remaining,[20],75.2% (inactive) and 69.3% (inactive)
same,viability,[20],72.4% and 90.8%
same,nuclear beta-catenin stimulation,[1]; at 10 µM,-0.2% (inactive)
same,nuclear beta-catenin stimulation,"[1]; stimulation, at 2 µM",-0.9%
same,insulin secretion stimulation,[2],43.4% (active)
same,viability decrease,[3],-3.7% (inactive)
same,tube area decrease,[4],16.8% (inactive)
same,GLP1 secretion stimulation,[5],-0.5% (inactive)
same,inhibition of viability,[6],16.9% (inactive)
same,viability decrease (inhibition),[7],24.3% (inactive)
same,viability decrease (inhibition),[8],-7.8% (inactive)
same,inhibition,[9],14.2% (inactive)
same,red/green cell ratio (normalised),[10],1.03 (inactive)
same,normalised cell number,[10]; [21],1.2
same,normalised cell number,[10]; [22],1.24
same,activity remaining,[11],82.9% (inactive)
same,fold change,[12]; stronger effect = lower value,1.06 (inactive) and 0.798 (inactive)
same,fold change,[12]; [23],0.901 and 0.92
same,cell count,[12]; [24],10600 and 10000
same,cell count,[12]; [25],10000 and 12600
same,z-score,[13]; [26],0.615 (inactive)
same,z-score,[13]; [27],-0.62
same,remaining NAD,[14],10 nM (inactive)
same,luciferase signal,[15],40 AU (inactive)
same,z-score,[16],-0.555 (inactive)
Cc1ncc(CNC(=O)N(CCCl)N=O)c(N)n1,parasite load remaining,[20],130% (inactive)
same,viability,[20],90.7%
same,nuclear beta-catenin stimulation,[1]; at 10 µM,3% (inactive)
same,nuclear beta-catenin stimulation,"[1]; stimulation, at 2 µM",-0.9%
same,insulin secretion stimulation,[2],0.3% (inactive)
same,viability decrease,[3],-0.8% (inactive)
same,tube area decrease,[4],28.9% (inactive)
same,GLP1 secretion stimulation,[5],-6% (inactive)
same,inhibition of viability,[6],-0.1% (inactive)
same,viability decrease (inhibition),[7],10.9% (inactive)
same,viability decrease (inhibition),[8],1.8% (inactive)
same,inhibition,[9],2.15% (inactive)
same,red/green cell ratio (normalised),[10],0.95 (inactive)
same,normalised cell number,[10]; [21],0.91
same,normalised cell number,[10]; [22],0.86
same,activity remaining,[11],107% (inactive)
same,fold change,[12]; stronger effect = lower value,0.981 (inactive)
same,fold change,[12]; [23],1.12
same,cell count,[12]; [24],6420
same,cell count,[12]; [25],6540
same,remaining NAD,[14],10 nM (inactive)
same,luciferase signal,[15],100 AU (inactive)
same,z-score,[16],-0.62 (inactive)
